# According to PubChem BioAssay AID2734 (National Center for Advancing Translational Sciences (NCATS), 2010):
# Results filed as inconclusive are left out. A call without a number means that no potency is given here. The source made the active and inactive calls. The call rests on the fitted dose curve; in most records, active means well fitted inhibition curve with a large enough effect; inconclusive means small, poorly fitted or top-dose-only effect, or effect the other way; inactive means no such curve, though single readings can be large or run the other way.
# Assay: High Content Assay for Compounds that inhibit the Assembly of the Perinucleolar Compartment: DNA Intercalation/PicoGreen Displacement Assay
# Conditions: fluorescence (intercalation counter-screen); series mostly up to 57.1 µM
# Text: High Content Assay for Compounds that inhibit the Assembly of the Perinucleolar Compartment
# NIH Chemical Genomics Center [NCGC]
# NIH Molecular Libraries Probe Centers Network [MLPCN]
# Assay Submitter (PI): Sui Huang, Northwestern University, Feinberg School of Medicine, Cell and Molecular Biology, Chicago, Illinois.
# The perinucleolar compartment (PNC) is a non-membrane-bound nuclear subdomain that is associated with but structurally distinct from the nucleolus. The PNC is a heritable trait, in which the number of PNCs per cell in daughter cells often mimics that of their mother cells. The PNC is heterogeneous in shape, is stable through interphase, disassembles during mitosis, and reassembles in early G1. The PNC is concentrated with newly synthesized RNA polymerase III (pol III) RNAs (MRP RNA, RNAse P H1 RNA, hY RNAs[hY1, 2, 5], Alu RNA, and SRP [7SL] RNA) and RNA binding proteins (nucleolin, PTB, CUG-BP, KSRP, Raver1, Raver2, and Rod).
# Extensive in vitro studies have shown that the PNC is unique to tumor cells and preferentially forms in tumor cells derived from solid tissues. Examination of cancer cell lines from various origins and malignant capacities has shown that PNC prevalence correlates with the malignancy of tumors and has the potential to be developed as a pan-cancer prognostic marker.
# Although the PNC is associated with a DNA locus and a handful of components have been identified, much remains to be investigated regarding the structure and function of the PNC and its mechanistic link to cancer. We have previously shown that PNC prevalence reduction is a valid strategy to identify compounds that can be used to study the structure and function of the PNC. It is necessary, however, to create a screening platform that is able to test a large number of compounds in an automated fashion. Here we report the development and robustness of an automated whole-cell phenotypic image-based screening assay that is capable of identifying such compounds.
# Therefore, we conducted a DNA intercalation/displacement assay on the lead candidates in order to exclude compounds with this mechanism of action. PicoGreen is a DNA intercalator that becomes excitable at 488 nm and emits at 520 nm when bound to DNA. Compounds which displace the dye will decrease fluorescence intensity and were considered DNA intercalators/displacers. In order to rule out potential fluorescence artifacts, a measurement of compound plus DNA only was also calculated.
# 1. A supercoiled plasmid (pBR322) was diluted to 200 ng/ml in TE and 2 ul was dispensed into 1536 well black plates Multidrop Combi.(ThermoFisher).
# 2. Followup compounds dissolved in 100% DMSO were transferred using a pintool (23 nl).
# 3. Compounds were incubated in the presence of DNA for 30 minutes at room temperature.
# 4. A baseline signal was measured using an Envision PMT based plate reader using a 488 nm excitation filter and a 520 nm emission filter.
# 5. The PicoGreen dye (Invitrogen) was diluted in TE and 2 ul/well was dispensed to the 1536 well plate using a Multidrop Combi.
# 6. Plates were incubated at 37 C for 10 minutes prior to being read on the envision plate reader. 100 ng/ml of Propidium Iodide was used as the positive intercalation control.
row,SMILES,Potency
1,COC(=O)c1ccc(CSc2ccccc2C)o1,inactive
2,CC(/C=C/c1ccccc1)=N/NC(=O)c1cc([N+](=O)[O-])cc([N+](=O)[O-])c1,inactive
3,O=C(Nc1cccnc1)c1cccs1,inactive
4,CCN(CC)c1ccc(N=Cc2ccccc2[N+](=O)[O-])cc1,3.16 µM (active)
5,CCN(CC)C(=S)SSC(=S)N(CC)CC,inactive
6,CC(=O)Nc1ccc(S(=O)(=O)Oc2ccc3c(c2)C(C)=CC(C)(C)N3)cc1,inactive
7,CSc1nc(-c2ccc(C)cc2)nc(C(Cl)Cl)n1,inactive
8,Cc1ccc(NC2=C/C(=N/S(=O)(=O)c3cccs3)c3ccccc3C2=O)cc1,3.55 µM (active)
9,CCOC(=O)CSc1nc2c(sc3ccc([N+](=O)[O-])cc32)c(=O)n1Cc1ccco1,inactive
10,O=C(Nc1ccc(NC(=O)C2CC2)cn1)c1ccccc1Cl,inactive
11,Cc1cc(=O)[nH]c(N=N/C(=N/Nc2ccccc2C)c2ccccc2)n1,2 µM (active)
12,O=C1C(=O)c2ccc(-c3ccccc3)cc2-c2ccccc21,4.47 µM (active)
13,CCOC(=O)NC1(Nc2ccc(C)cc2)Oc2ccccc2O1,inactive
14,Cc1cc(C)c(S(=O)(=O)/N=C2/C=C(Sc3ncn[nH]3)C(=O)c3ccccc32)cc1C,12.6 µM (active)
15,CCCNC1=C(N(C(C)=O)c2cccc(F)c2)C(=O)c2ccccc2C1=O,inactive
16,O=C1C(Nc2ccccc2)=C/C(=N/S(=O)(=O)c2cccs2)c2ccccc21,2.82 µM (active)
17,C/C(=N/OCO/N=C(/C)c1ccc(F)cc1)c1ccc(F)cc1,inactive
18,Cc1ccc(Cl)cc1N(CC(=O)N1CCCCCC1)S(C)(=O)=O,inactive
19,Cc1ccccc1C(=O)NNC(=S)Nc1cccc(C(F)(F)F)c1,inactive
20,Nc1cccc(-c2nc3ccc(N)cc3s2)c1,inactive
21,O=c1[nH]cnc2c1C(c1ccccc1[N+](=O)[O-])c1c(nc[nH]c1=O)O2,inactive
22,Nc1ccc2c(c1)C(=O)C(=O)c1ccccc1-2,12.6 µM (active)
23,O=C1C(=Cc2cccs2)C(=O)c2ccccc21,inactive
24,CCOC(=O)c1c(NC(=O)c2c(-c3ccccc3)noc2C)sc(C)c1-c1ccccc1,inactive
25,CSc1nnc2c3ccccc3n(CCc3ccccc3)c2n1,inactive
26,CC(=O)/C(C#N)=C1\NC(=O)C(Cc2ccc(C)c(C)c2)S1 (configuration not stated),inactive
27,O=[N+]([O-])c1cc(/C=N/Nc2nc3ccccc3[nH]2)c(O)cc1O,22.4 µM (active)
